Measurements: PubChem BioAssay (EPA / NIEHS)
Values joined by “and” are separate entries in the source; they are usually repeats but may differ in a detail not shown here. Equal values may be shown once. Active and inactive are the calls of the source. The calls were made as follows: active = hit-call score of the fitted dose curve at least 0.9, where 1 is the maximum; inactive = score below 0.9.

What follows are compounds tested on Monocyte Chemoattractant Protein-1 (MCP1), CCL2 (gene 6347) (assay: BSK_4H_MCP1: BioMAP Diversity Plus: 4H Assay for Monocyte Chemoattractant Protein-1 (MCP1) Biomarker Activity (AID 2283018)). Conditions: primary human endothelial cells (HUVEC); actives raise or lower the signal.
How it was run: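 ELISA read-out of MCP-1 from human vascular endothelial primary cells taken at 24 hours after compound exposure. Activity was fitted in both directions relative to DMSO, which served as negative control.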

| Compound | outcome | AC50 |
| --- | --- | --- |
| CCNc1nc(NC(C)(C)C)nc(OC)n1 | inactive |  |
| CC=C(C)C(C)=O | inactive |  |
| O=C1CCCCCCCCCCC1 | inactive |  |
| Cc1ccc([N+](=O)[O-])cc1N | inactive |  |
| CC/C=C\C/C=C\C/C=C\CCCCCCCC(=O)OC |  | 32.7 µM (active) |
| CCOC(=O)C1=NOC(c2ccccc2)(c2ccccc2)C1 | inactive |  |
| CCN1CN(CC)CN(CC)C1 | inactive |  |
| c1ccc2sc(SSN3CCOCC3)nc2c1 |  | 4.41 µM (active) |
| C[N+](C)(C)CCCNS(=O)(=O)C(F)(F)C(F)(F)C(F)(F)C(F)(F)C(F)(F)C(F)(F)C(F)(F)C(F)(F)F | inactive |  |
| CC=C(C)C=CC=C(C)C | inactive |  |
| Oc1c(Cl)cc(Cl)c(Cl)c1Cl |  | 27.9 µM (active) |
| Nc1cccc(N)n1 | inactive |  |
| C1CNCCN1 | inactive |  |
| C=CC(=O)NC(C)(C)C | inactive |  |
| C=CC(=O)OCCCCCCCC(C)C | inactive |  |
| O=C(O)C(F)(F)C(F)(F)C(F)(F)C(F)(F)C(=O)O | inactive |  |

| Compound | outcome | AC50 |
| --- | --- | --- |
| Oc1ccccc1Cc1ccccc1O |  | 4.2 µM (active) and 10.9 µM (active) |
| CC1=CC=C(C(C)C)CC1 | inactive |  |
| C=CC(=O)NCOCCCC | inactive |  |
| CC(CCC(=O)O)(c1ccc(O)cc1)c1ccc(O)cc1 | inactive |  |
| Oc1ccc(/C=C/c2cc(O)cc(O)c2)cc1 |  | 9.4 µM (active) |
| CCCC(C)C(=O)OCC (centres undefined) | inactive |  |
| CCCCCCCCC(CO)CCCCCC (centres undefined) | inactive |  |
| C=C(C)C(=O)OCCCCCCCCCCCC | inactive |  |
| O=C(Oc1ccccc1)c1ccccc1C(=O)Oc1ccccc1 | inactive |  |
| CCCCCCCO | inactive |  |
| CCCCCC1=CCCC1=O | inactive |  |
| C=CC(=O)OCCCCCCOC(=O)C=C |  | 9.96 µM (active) |
| CC(Cl)COP(=O)(OCC(C)Cl)OCC(C)Cl (centres undefined) | inactive |  |
| CCC1(C)C(=O)N(Cl)C(=O)N1Cl (centres undefined) | inactive |  |
| C=CC(=O)OCC(C)OCC(C)OCC(C)OC(=O)C=C (centres undefined) |  | 7.07 µM (active) |
| CCCCCCC=O | inactive |  |

What follows are compounds tested on Human Leukocyte Antigen - DR isotype (HLADR), HLA-DRA (gene 3122) (assay: BSK_3C_HLADR: BioMAP Diversity Plus: 3C Assay for Human Leukocyte Antigen - DR isotype (HLADR) Biomarker Activity (AID 2283019;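 as to outcome: ELISA of cell-surface HLA-DR on HUVEC 24 h after dosing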)). Conditions: primary human endothelial cells (HUVEC); actives raise or lower the signal.
How it was run: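 Compound added to primary HUVEC cultures, 24 h incubation, then HLA-DR determined by ELISA; endpoint derived by bidirectional fitting relative to DMSO negative control.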

| Compound | outcome | AC50 |
| --- | --- | --- |
| CCNc1nc(NC(C)(C)C)nc(OC)n1 | inactive |  |
| CC=C(C)C(C)=O | inactive |  |
| O=C1CCCCCCCCCCC1 | inactive |  |
| Cc1ccc([N+](=O)[O-])cc1N | inactive |  |
| CC/C=C\C/C=C\C/C=C\CCCCCCCC(=O)OC |  | 10.7 µM (active) |
| CCOC(=O)C1=NOC(c2ccccc2)(c2ccccc2)C1 | inactive |  |
| CCN1CN(CC)CN(CC)C1 |  | 20 µM (active) |
| c1ccc2sc(SSN3CCOCC3)nc2c1 |  | 5.37 µM (active) |
| C[N+](C)(C)CCCNS(=O)(=O)C(F)(F)C(F)(F)C(F)(F)C(F)(F)C(F)(F)C(F)(F)C(F)(F)C(F)(F)F | inactive |  |
| CC=C(C)C=CC=C(C)C |  | 20 µM (active) |
| Oc1c(Cl)cc(Cl)c(Cl)c1Cl |  | 25 µM (active) |
| Nc1cccc(N)n1 | inactive |  |
| C1CNCCN1 | inactive |  |
| C=CC(=O)NC(C)(C)C | inactive |  |
| C=CC(=O)OCCCCCCCC(C)C | inactive |  |
| O=C(O)C(F)(F)C(F)(F)C(F)(F)C(F)(F)C(=O)O | inactive |  |

| Compound | outcome | AC50 |
| --- | --- | --- |
| Oc1ccccc1Cc1ccccc1O | inactive |  |
| CC1=CC=C(C(C)C)CC1 | inactive |  |
| C=CC(=O)NCOCCCC | inactive |  |
| CC(CCC(=O)O)(c1ccc(O)cc1)c1ccc(O)cc1 | inactive |  |
| Oc1ccc(/C=C/c2cc(O)cc(O)c2)cc1 |  | 20 µM (active) |
| CCCC(C)C(=O)OCC (centres undefined) | inactive |  |
| CCCCCCCCC(CO)CCCCCC (centres undefined) | inactive |  |
| C=C(C)C(=O)OCCCCCCCCCCCC | inactive |  |
| O=C(Oc1ccccc1)c1ccccc1C(=O)Oc1ccccc1 |  | 20 µM (active) |
| CCCCCCCO | inactive |  |
| CCCCCC1=CCCC1=O |  | 20 µM (active) |
| C=CC(=O)OCCCCCCOC(=O)C=C |  | 4.69 µM (active) |
| CC(Cl)COP(=O)(OCC(C)Cl)OCC(C)Cl (centres undefined) | inactive |  |
| CCC1(C)C(=O)N(Cl)C(=O)N1Cl (centres undefined) | inactive |  |
| C=CC(=O)OCC(C)OCC(C)OCC(C)OC(=O)C=C (centres undefined) |  | 8.55 µM (active) |
| CCCCCCC=O | inactive |  |
